# Several values for one entry are separate records, joined by “and”; a condition that tells them apart may be missing. Identical values can stand only once. Results filed as inconclusive are left out. Some structures have more than one record in an assay (separate samples or runs), and their calls can disagree. Activity calls are given as the source filed them. The call rests on the fitted dose curve; in most records, active means well fitted curve in the direction sought with a large enough effect; inconclusive means small, poorly fitted or top-dose-only effect, or another doubt; inactive means no such curve, though single readings can be large; an effect the other way counts as inactive or inconclusive.
# Assays:
# [1] = Viability qHTS for spleen associated tyrosine kinase inhibitor (SYKi) naive MV4-11 cells (AID 1963823); further: nearly all actives have a fitted effect of over 40% in size
# Method in brief: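 Viability of MV4-11 AML cells lacking prior SYK inhibitor exposure is scored by CellTiter-Glo luminescence following 72 hr compound incubation at 37 C, 5% CO2, seeded at 500 cells per well.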
# [2] = Viability qHTS for spleen associated tyrosine kinase inhibitor (SYKi) drug resistant MV4-11 cells (AID 1963824); further: nearly all actives have a fitted effect of over 35% in size
# Method in brief: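 SYK-inhibitor-resistant MV4-11 AML cells were seeded at 500 per well onto compound and cultured 72 hours (37 °C, 5% CO2). CellTiter-Glo was then added, and after 10 min at room temperature, luminescence gave viability.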
# [3] = Cellular viability qHTS for adrenocortical cancer (ACC) cell line SW-13 (AID 1963989); conditions: SW-13 ACC cells viability, CellTiter-Glo, 48 h; activity (max response): stronger effect = lower value; further: nearly all actives have a fitted effect of over 65% in size;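 on activity (max response): cells grown in serum-free medium with ITS supplement; on the % scale 0 is the no-effect control and ±100 the full control effect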
# Method in brief: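 Here, serum-free SW-13 cultures were dosed up to 46 uM. Following 48 h, ATP-dependent luminescence (CellTiter-Glo) reported viable cells, and logistic modeling produced IC50 values.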
# [4] = Cellular viability qHTS for adrenocortical cancer (ACC) cell line NCI-H295R (AID 1963990); further: nearly all actives have a fitted effect of over 60% in size
# Method in brief: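 Viability of NCI-H295R after 48 h of treatment (final up to 46 uM) measured through cellular ATP luminescence.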
# Potency means the concentration at half of the fitted maximal effect.
SMILES,Potency [1],Potency [2],Potency [3],activity (max response) [3],Potency [4]
CNS(=O)(=O)c1ccc2c(c1)/C(=C/c1[nH]c3c(c1CCCN1CCN(C)CC1)CCCC3)C(=O)N2,0.186 µM (active),0.332 µM (active),28.2 µM (active),,
COc1ccccc1C(=O)Nc1cc2c(cc1N1CCCC1)n(C)c(=O)n2C,8.2 µM (active),9.34 µM (active),,-26.1% (inactive),
O=S(=O)(O)c1ccc2nc(-c3ccccc3)[nH]c2c1,inactive,inactive,,-14% (inactive),
Cc1ccc(NC(=O)Nc2nnc(Sc3ncnc4cc(OCCCN5CCOCC5)ccc34)s2)cc1,0.0148 µM (active),0.0166 µM (active),,-9.58% (inactive),
CCc1cc2c(cc1N1CCC(N3CCOCC3)CC1)C(C)(C)c1[nH]c3cc(C#N)ccc3c1C2=O,0.178 µM (active),0.632 µM (active),,-11.5% (inactive),
Nc1nc(F)nc2c1ncn2[C@@H]1O[C@H](COP(=O)(O)O)[C@@H](O)[C@@H]1O,8.33 µM (active),14.8 µM (active),,-12.7% (inactive),
CCCCCCCCCCCCCC[N+](C)(C)Cc1ccccc1,2.99 µM (active),3.35 µM (active),6.51 µM (active),,
CN(C(=O)c1c(O)c2ccccc2n(C)c1=O)c1ccccc1,inactive,11.9 µM (active) and inactive,,3.23% (inactive) and -16.1% (inactive),
CCN(CC)C(C)CN1c2ccccc2Sc2ccccc21 (stereo not given),inactive,inactive,,16.5% (inactive),
C[C@]1(Cn2ccnn2)[C@H](C(=O)O)N2C(=O)C[C@H]2S1(=O)=O,inactive,inactive,,2.68% (inactive),
CN(C)CCN1C(=O)c2cccc3cc(NC(N)=O)cc(c23)C1=O,4.17 µM (active),4.17 µM (active),17.8 µM (active),,
Cc1cccc(C)c1NC(=O)CN1CCN(CCCC(c2ccc(F)cc2)c2ccc(F)cc2)CC1,10.6 µM (active),8.41 µM (active),,-13.9% (inactive),
CN1CCCN=C1/C=C/c1cccs1,inactive,inactive,,0.0735% (inactive) and 9.48% (inactive),inactive
CC(C)NCC(O)c1cc(O)cc(O)c1 (stereo not given),inactive,inactive,,13.2% (inactive),
CCCCCCC[N+](CC)(CC)CCCCc1ccc(Cl)cc1,1.68 µM (active),2.11 µM (active),5.8 µM (active),,
CN1CCN(c2ccc3nc(-c4cc(C(C)(C)C)c(OCCCC(=O)NCCCN=[N+]=[N-])c(C(C)(C)C)c4)[nH]c3c2)CC1,5.25 µM (active),5.25 µM (active),3.98 µM (active),,3.16 µM (active)
CCCC1(CCC)CCC2(CCN(CCCN(CC)CC)C2)CC1,2.35 µM (active),2.31 µM (active),3.55 µM (active),,6.31 µM (active)
C/C(=N/NC(=O)c1ccncc1)C(=O)O,inactive,inactive,,7.83% (inactive),inactive
CCNC(=O)NCc1cccc(Cl)c1,inactive,inactive,,-4.81% (inactive),inactive
O=C(O)CCC(=O)c1ccc(-c2ccccc2)cc1,inactive,inactive,,23% (inactive),inactive
C=CCNc1c(O)cc2c(O)c1C[C@@H](C)C[C@H](OC)[C@H](O)[C@@H](C)/C=C(/C)[C@H](OC(N)=O)[C@@H](OC)/C=C\C=C(\C)C(=O)N2,0.132 µM (active),0.417 µM (active),3.16 µM (active),,10 µM (active)
CNCc1ccc(-c2cc(-c3nc(-c4ccc(S(=O)(=O)C(C)C)cc4)cnc3N)on2)cc1,0.259 µM (active),0.326 µM (active),3.98 µM (active),,0.316 µM (active)
Cc1c[nH]c2ncnc(N3CCC(CN)(C(=O)Nc4cccc(OC(=O)N(C)C)c4)CC3)c12,517 nM (active) and 662 nM (active),1.3 µM (active) and 1.66 µM (active),,-9.88% (inactive),inactive and 22.4 µM (active)
CN(C)C[C@@H]1CCn2cc(c3ccccc32)C2=C(C(=O)NC2=O)c2cn(c3ccccc23)CCO1,0.186 µM (active),0.417 µM (active),28.2 µM (active),,31.6 µM (active)
C[C@]12CCC(=O)C=C1CC[C@@H]1[C@@H]2C(=O)C[C@@]2(C)[C@H]1CC[C@]2(O)C(=O)CO,inactive,inactive,,7.27% (inactive),inactive
Cc1[nH]nc2ncc(C(=O)N3CCC[C@H]3c3ccc(Cl)cc3)cc12,5.25 µM (active),2.95 µM (active),,-6.61% (inactive),inactive

# Reference: PubChem BioAssay (NCATS)
